# Source: PubChem (National Center for Advancing Translational Sciences (NCATS))
# D2 antagonist = HTS Assay for Allosteric Antagonists of the Human D2 Dopamine Receptor: Primary Screen for Antagonists. HEK293 TREx D2 cells, calcium flux, dopamine EC80. D(2) dopamine receptor (Homo sapiens), P14416. inhibition, % at 10 µM. AID 485344, 2010. hit rate 2% among 340,000; in the data active = inhibition above about 30%; inactive = below that, where a call was filed; also: 0% is about no effect
#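 Calcium flux kinetic readout in an inducible HEK293 TREx D2 line plated overnight at 30 C. After 180 s compound exposure, an EC80 dopamine challenge follows with another 180 s kinetic read to detect antagonism.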
# D2 ag-1 = Beta-Arrestin HTS for Positive Allosteric Modulators of the Human D2 Dopamine Receptor: Agonists. D(2) dopamine receptor (Homo sapiens), P14416. DiscoveRx PathHunter D2 beta-arrestin, luminescence, 90 min; 100% = 57 uM dopamine signal. activation, % (concentration not given with the values). hit rate 0.084% among 360,000. AID 624465, 2012; in the data active = activation above about 40%; inconclusive = between about 15% and that limit
#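 Agonist mode: compounds alone added to overnight-plated D2 PathHunter cells for 90 min at 37 C, with 57 uM final dopamine (EC100) defining full response. Beta-arrestin recruitment detected by chemiluminescent reagent, read after 1 h at ambient temperature.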
# D2 PAM-1 = Beta-Arrestin HTS for Positive Allosteric Modulators of the Human D2 Dopamine Receptor: Potentiators | potentiation, % (test concentration not listed) | DiscoveRx D2 beta-arrestin cells, luminescence, 90 min; 100% = 57 uM dopamine signal | hit rate 0.23% among 360,000 | D(2) dopamine receptor (Homo sapiens), P14416; in the data active = potentiation above about 50%; inconclusive = mostly about 30% to 49%
#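 PathHunter D2 cells, attached overnight at 37 deg C, received compound in DMSO plus dopamine at EC20 (50 nM final) for 90 min at 37 deg C. Beta-arrestin recruitment was read as luminescence after 1 h with detection reagent at ambient temperature.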
# D2 ag-2 = HTS Assay for Allosteric Agonists of the Human D2 Dopamine Receptor: Primary Screen for Agonists | D(2) dopamine receptor (Homo sapiens), P14416 | hit rate 0.53% among 340,000 | HEK293 T-REx D2 cells, calcium flux agonist mode | activation, % at 2 µM;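 active = activation over 3 SD above normal in the single-dose calcium agonist read, cut at about 30% in these data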; also: 0% is about no effect
#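 Tetracycline-induced HEK293 T-REx cells with force-coupled D2 receptor, plated overnight at 30 C, loaded with no-wash calcium dye. After a 10 s baseline, compound was pin-added and calcium flux read kinetically for 180 s; calcium rises flagged agonists.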
# D2 PAM-2 = HTS Assay for Positive Allosteric Modulators of the Human D2 Dopamine Receptor: Primary Screen for Potentiators | AID 485347, 2010 | D(2) dopamine receptor (Homo sapiens), P14416 | hit rate 0.34% among 340,000 | potentiation, % at 10 µM | HEK293 T-REx D2, calcium flux, EC20 dopamine potentiation;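 active = potentiation over 3 SD above the plate norm, cut at about 30% in these data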; also: 0% is about no effect
#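 Cells plated with tetracycline inducer and held overnight at 30 C; calcium dye loaded 30–90 min at room temperature; baseline taken, compound added and read 180 s; EC20 dopamine then added and read 180 s.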
# D3 arrestin ag = qHTS of D3 Dopamine Receptor Agonist: D3 Dopamine Receptor B-arrestin Agonist Confirmatory Assay. DiscoveRx D3 beta-arrestin cells, luminescence, 90 min. Potency, µM (series often up to 76.9 µM), for inactives: at the top dose activation, actives largely listed as activators. shares compounds with D2 ag-2. AID 720506, 2013. hit rate 4% among 2,300;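 also: potency is read from the fitted curve at half-maximal effect; 100% = dopamine control response; nearly all actives have a fitted effect of over 70% in size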
# Target sequence (P35462 whole entry, looked up): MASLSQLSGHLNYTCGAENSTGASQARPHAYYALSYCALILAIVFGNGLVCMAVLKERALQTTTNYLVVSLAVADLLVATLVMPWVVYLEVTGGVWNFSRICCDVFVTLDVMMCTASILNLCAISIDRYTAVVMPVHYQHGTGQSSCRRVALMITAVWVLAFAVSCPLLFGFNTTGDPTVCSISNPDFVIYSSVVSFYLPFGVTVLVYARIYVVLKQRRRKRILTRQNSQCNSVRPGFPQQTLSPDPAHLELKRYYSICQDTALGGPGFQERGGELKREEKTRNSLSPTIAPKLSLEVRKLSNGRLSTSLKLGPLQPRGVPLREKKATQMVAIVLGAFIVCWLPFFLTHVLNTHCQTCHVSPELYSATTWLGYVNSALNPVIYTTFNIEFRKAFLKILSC
# D2 ag-3 = qHTS of D3 Dopamine Receptor Agonist: D2 Dopamine Receptor B-arrestin Agonist Counterscreen | shares compounds with D2 ag-2 | DiscoveRx PathHunter D2 beta-arrestin, luminescence, 90 min; response scale: percent relative to full dopamine signal | Potency, µM (series often up to 76.9 µM), inactives show top-dose activation, most hits filed as activators | hit rate 5.9% among 2,300 | AID 720507, 2013; also: potency is read from the fitted curve at half-maximal effect; % of control where 0% means no effect; nearly all actives have a fitted effect of over 70% in size
# Numbers without * were called inactive; ? = inconclusive; . = no result given. This is a sample that favours compounds with a hit; in the whole collection about 2.4% have one here. Unless noted, calls follow the shape of the dose curve; as a rule, active = well fitted activation curve with a large enough effect; inconclusive = small, poorly fitted or top-dose-only effect; inactive = flat fitted curve, though single readings scatter.
SMILES,D2 antagonist,D2 ag-1,D2 PAM-1,D2 ag-2,D2 PAM-2,D3 arrestin ag,D2 ag-3
CC(C)(C)C1CCC(N2CCN(c3ccccc3)CC2)CC1 (centres undefined),86*,2,-48,73*,-35,5%,?
O=C(c1ccc(C(F)(F)F)cc1)C1CCCN(C(=O)Cn2cncn2)C1 (centres undefined),20,-4,-13,0,-4,-8%,0%
Cc1c(C(Nc2ccccn2)c2ccc(Cl)cc2)c(=O)n(-c2ccccc2)n1C (centres undefined),0,1,7,0,26,.,.
CC(C)[C@@H](C(=O)N1CCN(Cc2ccc3c(c2)OCO3)CC1)n1nnc2ccccc2c1=O,.,0,1,.,.,.,.
CC(C)OC(=O)CN1C(=O)S/C(=C/c2ccc(N3CCCCC3)o2)C1=O,2,2,15,17,4,11%,-1%
O=C(NCCN1CCN(C(=O)c2cccc(Br)c2)CC1)C(=O)Nc1ccc(Br)cc1,3,-2,-9,0,2,.,.
OC(COc1c(F)cc(Br)cc1F)CN1CCN(c2ccc(F)cc2)CC1 (centres undefined),71*,1,-14,59*,-30,?,?
CC(NC(=O)c1cccc(S(=O)(=O)N(C)C)c1)C1CC2CCC1C2 (centres undefined),-13,-2,-8,-2,3,.,.
N#Cc1c(/N=C\c2ccc(O)c([N+](=O)[O-])c2)sc2c1CCCC2,18,?,20,67*,-23,?,13%
CCCn1c(N)c(C(c2ccc(OC)cc2)N2CCN(c3ccccc3)CC2)c(=O)[nH]c1=O (centres undefined),3,7,-9,43*,-10,-8%,7%
CCN(CCCC(=O)c1ccc(F)cc1)CCc1ccccc1,102*,13,-24,83*,-22,?,17%
COc1ccccc1CNC(=O)C1CCCN(C(=O)c2cnn(-c3ccc(F)cc3)c2-n2cccc2)C1 (centres undefined),.,.,.,-2,4,.,.
CCN(c1cc(C)cc(C)c1)S(=O)(=O)c1nnc(NC(=O)c2ccccc2C)s1,.,.,.,1,9,.,.
COc1ccc(C(=O)CCN2CCCCCC2)cc1,-7,-2,-14,3,-8,.,.
O=C(NCc1ccncc1)c1cccc(S(=O)(=O)Nc2ccc(F)cc2)c1,24,9,-6,0,-1,10%,2%
COc1ccc(CN2CCN(c3ncccn3)CC2)c(C)c1C,93*,47*,5,88*,-29,?,2.2µM*
CC1=CC(C)C(/C=N/N=C(N)N)C(C)C1 (centres undefined),19,-3,-6,28,-3,-1%,-4%
O=[N+]([O-])c1ccc(N2CCN(Cc3cccc([N+](=O)[O-])c3)CC2)cc1,-1,-4,-5,2,-10,.,.
COc1cccc(C(=O)N2CCN(c3ccccn3)CC2)c1,.,?,-4,.,-18,?,26%
O=C(c1ccc(=O)[nH]c1)N1CCN(S(=O)(=O)c2ccc(Cl)cc2)CC1,5,2,-1,1,4,.,.
Cn1c(SCc2nc3ccccc3c(=O)[nH]2)nc2ccccc21,8,-3,-11,0,0,.,.
CC(=O)SC1CC(=O)N(c2c(C)cccc2C)C1=O (centres undefined),27,-7,-9,55*,-20,-17%,-12%
Cc1cc(C)cc(NC(=O)C2CCCN2S(=O)(=O)c2cccc3nsnc23)c1 (centres undefined),.,.,.,-1,-5,.,.
COc1cc(OC)c(NC(=O)Nc2ccc3c(c2)N(C)C(=O)c2ccccc2S3)cc1Cl,.,.,.,1,-4,.,.
COC(=O)c1ccc(NC(=O)CSc2ccc(-c3sc(-c4ccccc4)nc3C)nn2)cc1,.,.,.,0,1,.,.
SMILES,D2 antagonist,D2 ag-1,D2 PAM-1,D2 ag-2,D2 PAM-2,D3 arrestin ag,D2 ag-3
CC(C)CC(=O)N1CCN(Cc2ccc3c(c2)OCO3)CC1,29,?,10,80*,-24,-11%,?
CCOc1ccc(S(=O)(=O)Nc2cccc(C(=O)N3CCN(c4cccc(OC)c4)CC3)c2)cc1,.,?,-20,.,.,?,25%
CCCC(C)NC(=O)c1cc(S(=O)(=O)N2CCCCCC2)ccc1OC (centres undefined),-12,-2,0,1,4,-5%,0%
COc1ccccc1CNC(=O)CCCn1c(=O)c2cccn2c2ccccc21,.,.,.,-1,-2,.,.
CCCn1c(SCC(=O)NCCc2ccccc2)nnc1-c1cccnc1,.,-1,-20,.,.,.,.
O=S(=O)(c1ccc(Br)s1)N1CCN(CCOc2ccccc2)CC1,53*,11,-28,43*,-35,?,20%
N#C/C(=C\c1ccc(-c2ccccc2C(=O)O)o1)c1nc2ccccc2[nH]1,-17,-9,2,8,5,3%,-3%
O=C1C2CCCN2C(=O)N1CCCCN1CCN(c2ccccc2)CC1 (centres undefined),62*,?,4,86*,-32,?,?
Clc1ccc(CN2CCN(c3ncccn3)CC2)cc1,85*,68*,53*,73*,-17,?,2.8µM*
CCOC(=O)C1CCN(Cc2cnc(NC(=O)OC)s2)CC1,18,8,-21,60*,-13,-2%,8%
CCC(=O)N1c2ccc(S(=O)(=O)N3CCN(CC)CC3)cc2CC1C (centres undefined),39*,7,-9,48*,-16,-7%,28%
O=C(c1cc2ccccc2o1)N1CCN(CCOc2ccccc2)CC1,96*,?,-27,76*,-38,0.2µM*,?
CC(=O)N1CCN(S(=O)(=O)c2cccc(C(=O)OCC(=O)N(CCC#N)c3ccc(F)cc3)c2)CC1,7,-3,-4,0,14,-8%,-4%
O=C(CCSc1nc(-c2ccco2)cc(C(F)(F)F)n1)N1CCN(c2ccccn2)CC1,6,0,2,52*,-17,-7%,0%
CC(C)OP(=O)(c1ccc(N(C)C)cc1)C(O)c1ccccc1F (centres undefined),-7,-4,-8,0,-3,.,.
